Reference: the supplement of paper PMC10981050
Where “and” joins values, the source holds several entries; their conditions need not be identical. Identical values can stand only once. Counter-ions that a name gives are not always drawn.

Columns and labels:
Test in all cases: cell viability relative to vehicle control; higher = less cytotoxic
Details in all cases: 10 µM
K562 = test system: K562
In short: (§1)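 CRISPR-edited mutant clones and isogenic wild-type clones from four leukaemia lines were screened against Selleck bioactive, kinase and epigenetic probe libraries, with identity-inconsistent compounds excluded. Each compound was acoustically dispensed at a single 10 µM dose into 384-well plates holding 2000 cells in 50 µL medium per well. After 48 h the supernatant was removed and CellTiter-Glo luminescence was read. Viability was expressed as percent of the on-plate vehicle control and analysed in Genedata Screener.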

MARIMO = test system: MARIMO
In short: as §1

MOLM14 = test system: MOLM14
In short: as §1

OCI-AML2 = test system: OCI-AML2
In short: as §1

| Structure (SMILES) | cell viability (K562; SRSF2 genotype: SRSF2 P95H/wt) | cell viability (K562; SRSF2 genotype: SRSF2 wt/wt) [%] | cell viability (MARIMO; SRSF2 genotype: SRSF2 P95H/wt) [%] | cell viability (MARIMO; SRSF2 genotype: SRSF2 wt/wt) [%] | cell viability (MOLM14; SRSF2 genotype: SRSF2 P95H/wt) [%] | cell viability (MOLM14; SRSF2 genotype: SRSF2 wt/wt) [%] | cell viability (OCI-AML2; SRSF2 genotype: P95H/wt) [%] | cell viability (OCI-AML2; SRSF2 genotype: wt/wt) [%] |
| --- | --- | --- | --- | --- | --- | --- | --- | --- |
| COc1cc(C=CC=O)ccc1O [Ferulaldehyde] | 102% and 97.5% | 98.5 | 97 | 103 | 89.6 | 97.7 | 95.6 | 111 |
| COC(=O)[C@@H]1[C@H]2C[C@H]3c4[nH]c5ccccc5c4CCN3C[C@@H]2CC[C@@H]1O [Yohimbine hydrochloride (Antagonil)] | 103% and 98.2% | 96.5 | 95.8 | 103 | 95 | 102 | 94.9 | 96.1 |
| O=C(O)Cn1nnc(-c2cc(N3CCC(Oc4cc(F)ccc4Br)CC3)no2)n1 | 106% and 102% | 110 | 101 | 104 | 103 | 103 | 101 | 103 |
| Cc1nc(C)c(C)nc1C [Ligustrazine hydrochloride] | 97.2% and 97.7% | 91.8 | 89.8 | 102 | 95.8 | 98.7 | 87.8 | 107 |
| CCN(CC)C(=O)/C(C#N)=C/c1cc(O)c(O)c([N+](=O)[O-])c1 [Entacapone] | 101% and 105% | 107 | 101 | 102 | 102 | 102 | 114 | 97.4 |
| Cc1ccc(Nc2ncc3c(n2)N(C)C(=O)N(c2cc(NC(=O)c4cccc(C(F)(F)F)c4)ccc2C)C3)cn1 | 57.3% and 59.5% | 43.1 | 38.1 | 37.4 | 17.9 | 17.5 | 40.8 | 35.2 |
| COc1ccnc(C[S+]([O-])c2nc3cc(OC(F)F)ccc3[nH]2)c1OC (stereo unspecified) [Pantoprazole (Protonix)] | 103% and 104% | 102 | 109 | 103 | 115 | 112 | 113 | 96.5 |
| C[C@H](CCC(=O)O)[C@H]1CC[C@H]2[C@@H]3[C@@H](O)C[C@@H]4C[C@H](O)CC[C@]4(C)[C@H]3CC[C@]12C [Ursodiol (Actigal Urso)] | 95.3% and 97.4% | 96.6 | 103 | 98.9 | 99.4 | 100 | 98.1 | 99.7 |
| COc1c(N2C[C@@H]3CCCN[C@@H]3C2)c(F)cc2c(=O)c(C(=O)O)cn(C3CC3)c12 [Moxifloxacin hydrochloride] | 104% and 99.6% | 93.3 | 101 | 105 | 92.9 | 98.5 | 90.4 | 97.2 |
| CC(=O)SCC(Cc1ccccc1)C(=O)NCC(=O)OCc1ccccc1 (stereo unspecified) [Racecadotril (Acetorphan)] | 108% and 106% | 103 | 98.3 | 99 | 106 | 105 | 118 | 102 |
| Cc1ccccc1N1CCN(CCc2nnc3n2CCCC3)CC1 [Dapiprazole Hydrochloride] | 103% and 96% | 93.2 | 97.7 | 110 | 97 | 102 | 96.4 | 97.1 |
| CCOC(=O)C1=C(COCCN)NC(C)=C(C(=O)OC)[C@@H]1c1ccccc1Cl [Levamlodipine] | 75.1% and 83.2% | 77 | 72.9 | 75 | 50.3 | 52 | 30.2 | 39.7 |
| CCCCCOC(=O)Nc1nc(=O)n([C@@H]2O[C@H](C)[C@@H](O)[C@H]2O)cc1F [Capecitabine (Xeloda)] | 102% and 99.8% | 104 | 99.7 | 108 | 101 | 101 | 92.8 | 99.2 |
| COCCOC(=O)C1=C(C)NC(C)=C(C(=O)OC(C)C)C1c1cccc([N+](=O)[O-])c1 (stereo unspecified) [Nimodipine (Nimotop)] | 88.8% and 92.4% | 99.3 | 85.2 | 92.7 | 87.6 | 99.4 | 83.7 | 88.4 |
| Oc1ccc2c(c1)OCO2 [Sesamol] | 96.7% and 82% | 83.8 | 76.8 | 88.2 | 86.5 | 88 | 92 | 92.1 |
| C[N+]1(C)[C@@H]2CC[C@H]1C[C@@H](OC(=O)C(O)c1ccccc1)C2 (stereo partly specified) [Homatropine Methylbromide] | 103% and 100% | 101 | 106 | 114 | 102 | 104 | 92.9 | 105 |
| O.O.O.O.O.O.O.[Cl][La]([Cl])[Cl] [Lanthanum(III) chloride heptahydrate] | 107% and 102% | 102 | 109 | 114 | 107 | 104 | 99.2 | 99.4 |
| Cc1ncc([N+](=O)[O-])n1CCO [Metronidazole (Flagyl)] | 105% and 104% | 109 | 107 | 109 | 104 | 103 | 106 | 111 |
| Nc1nc(N)nc(-c2cc(Cl)ccc2Cl)n1 [Irsogladine] | 95.2% and 105% | 97.1 | 102 | 113 | 101 | 103 | 108 | 101 |

| Structure (SMILES) | cell viability (K562; SRSF2 genotype: SRSF2 P95H/wt) | cell viability (K562; SRSF2 genotype: SRSF2 wt/wt) [%] | cell viability (MARIMO; SRSF2 genotype: SRSF2 P95H/wt) [%] | cell viability (MARIMO; SRSF2 genotype: SRSF2 wt/wt) [%] | cell viability (MOLM14; SRSF2 genotype: SRSF2 P95H/wt) [%] | cell viability (MOLM14; SRSF2 genotype: SRSF2 wt/wt) [%] | cell viability (OCI-AML2; SRSF2 genotype: P95H/wt) [%] | cell viability (OCI-AML2; SRSF2 genotype: wt/wt) [%] |
| --- | --- | --- | --- | --- | --- | --- | --- | --- |
| CCCCCCCCCCCCCCCC(=O)N[C@@H](CCSC)C(=O)NCC(=O)N[C@@H](Cc1ccc(O)cc1)C(=O)N[C@@H](CCC(N)=O)C(=O)N[C@@H](CCCCN)C(=O)N[C@@H](CCCCN)C(=O)N[C@@H](CC(C)C)C(=O)N[C@@H](CCCNC(=N)N)C(=O)N[C@@H](CO)C(=O)N[C@@H](CCSC)C(=O)N[C@H](C(=O)N[C@@H](CC(=O)O)C(=O)N[C@@H](CCCCN)C(=O)N[C@@H](Cc1ccc(O)cc1)C(=O)N[C@@H](CCCNC(=N)N)C(=O)N[C@@H](CC(C)C)C(=O)O)[C@@H](C)O | 90.8% and 92.9% | 90 | 76.6 | 82.2 | 58.6 | 72.7 | 75.1 | 94.9 |
| O=C(/C=C/C=C/c1ccc2c(c1)OCO2)N1CCCCC1 [Piperine (1-Piperoylpiperidine)] | 105% and 94.8% | 89.7 | 92.7 | 100 | 106 | 100 | 85.6 | 97.3 |
| CC(C)(Sc1ccncc1-c1ccc(C#N)c2ccccc12)C(=O)O [Verinurad (RDEA3170)] | 102% and 101% | 102 | 105 | 104 | 95.8 | 102 | 109 | 105 |
| CC(C[N+](C)(C)C)OC(N)=O (stereo unspecified) [Bethanechol chloride] | 97.9% and 102% | 102 | 111 | 112 | 108 | 109 | 109 | 98.2 |
| CNCCc1ccccn1 [Betahistine] | 102% and 100% | 102 | 100 | 103 | 101 | 105 | 102 | 105 |
| CC(C)[C@H](NC(=O)OCc1ccccc1)C(=O)N[C@@H](C)C(=O)N[C@@H](CC(=O)O)C(=O)CF | 109% and 102% | 106 | 99.8 | 102 | 104 | 104 | 102 | 97.4 |
| CCCCCCCCCC=O [Decyl aldehyde] | 98.7% and 94.8% | 106 | 99.1 | 101 | 102 | 105 | 100 | 111 |
| Cc1cc(NC(=O)Nc2ccc(N(C)C)cc2)c2cc(F)cc(F)c2n1 | 89.9% and 95.8% | 93.1 | 98.3 | 109 | 102 | 105 | 83.8 | 94.9 |
| CCCCCCC(O)C(=O)O (stereo unspecified) [2-Hydroxycaprylic acid] | 103% and 102% | 107 | 101 | 105 | 101 | 109 | 105 | 111 |
| O=c1[nH]c(=O)n([C@H]2C[C@H](O)[C@@H](CO)O2)cc1/C=C/Br [Brivudine] | 97.4% and 92% | 103 | 101 | 102 | 95.6 | 105 | 99.8 | 107 |
| Cc1cc(Nc2ncnc3ccc(NC4=NC(C)(C)CO4)cc23)ccc1Oc1ccn2ncnc2c1 | 87.4% and 89.8% | 91.5 | 82.5 | 102 | 88.2 | 97.2 | 64.9 | 73.7 |
| CCOC(=O)/C=C/c1ccc(O)c(OC)c1 [Ethyl ferulate] | 98% and 104% | 104 | 92 | 107 | 98 | 101 | 112 | 108 |
| CN(C)N(C)C(=O)[C@@]1(Cc2ccccc2)CCCN(C(=O)[C@@H](Cc2c[nH]c3ccccc23)NC(=O)C(C)(C)N)C1 [Anamorelin] | 82.4% and 78.3% | 80.7 | 70.5 | 74.3 | 76.5 | 78.8 | 69.2 | 68.2 |
| O=C1CCc2ccccc2O1 [Dihydrocoumarin] | 95.7% and 98.2% | 94.4 | 94.5 | 105 | 105 | 102 | 93.6 | 100 |
| CC1OC2OC3C(OCC(O)C3O)OC(=O)C34CCC(C)(C)CC3C3=CCC5C6(C)CC(O)C(OC7OC(CO)C(O)C(O)C7OC7OCC(OC(=O)CC(C)(O)CC(=O)OC1C(OC1OCC(O)C(O)C1O)C2O)C(O)C7O)C(C)(CO)C6CCC5(C)C3(C)CC4O (stereo unspecified) [Tubeimoside II] | 23.1% and 15.2% | 16.7 | 46.2 | 70.6 | 51.2 | 86.1 | 28.5 | 38.4 |
| C[C@H](NC(=O)CCC(F)(F)F)C(=O)N[C@@H]1C(=O)N(CCO)c2ncccc2-c2ccccc21 | 103% and 104% | 95.9 | 97.4 | 108 | 109 | 103 | 89.4 | 99.8 |
| CN[C@@H](C)C(=O)N[C@H](C(=O)N1CCC[C@H]1C(=O)Nc1snnc1-c1ccccc1)C1CCCCC1 | 98.6% and 96.3% | 97.7 | 101 | 105 | 89.6 | 104 | 102 | 123 |
| O=c1[nH]cnc2ccccc12 [4-Hydroxyquinazoline] | 99.8% and 93.6% | 96.8 | 93.8 | 92.2 | 106 | 95.5 | 99.6 | 92.6 |
